Data: the antibiotic and cytotoxicity screens of Wong et al. (2023)
Out of some 39,000 compounds screened, about 1,500 (3.8%) were called active. Only a selection was taken, and actives are over-represented in it overall.

Tested on: HSkMC (human skeletal muscle cells)
Assay: cytotoxicity call (relative viability < 0.9)
Settings: 10 µM

SMILES | cytotoxicity call
C[C@@H]1CN([C@@H](C)CO)C(=O)Cc2cc(NC(=O)Nc3ccc(C(F)(F)F)cc3)ccc2O[C@H]1CN(C)Cc1ccncc1 | inactive
C[C@@H]1CN([C@@H](C)CO)C(=O)c2cccc(NC(=O)c3cnccn3)c2O[C@H]1CN(C)S(=O)(=O)c1ccc(Cl)cc1 | inactive
COc1ccc2c3c([nH]c2c1)[C@@H](CO)N(C[C@]13CCN(CC1)Cc1ccc(cc1)F)C(=O)Nc1ccc(cc1)F | active
COc1ccc(NC(=O)N(C)C[C@H]2Oc3ccc(NC(=O)CCCCCC(=O)Nc4ccccc4N)cc3C(=O)N([C@@H](C)CO)C[C@@H]2C)cc1 | inactive
C[C@@H]1CN([C@H](C)CO)C(=O)c2cc(NC(=O)CCCCCC(=O)Nc3ccccc3N)ccc2O[C@H]1CN(C)C(=O)Nc1ccc(F)cc1 | inactive
C[C@H]1CN([C@@H](C)CO)C(=O)c2cc(NS(C)(=O)=O)ccc2O[C@H]1CN(C)Cc1ccc2c(c1)OCO2 | inactive
C[C@@H]1CN([C@H](C)CO)C(=O)c2cc(NS(=O)(=O)c3ccc(F)cc3)ccc2O[C@H]1CN(C)Cc1ccncc1 | inactive
C[C@@H]1CCCCO[C@H](CN(C)C)[C@@H](C)CN([C@H](C)CO)C(=O)c2cc(NS(=O)(=O)c3cn(C)cn3)ccc2O1 | inactive
COc1ccc(NC(=O)Nc2ccc3c(c2)CC(=O)N([C@H](C)CO)C[C@@H](C)[C@@H](CN(C)Cc2ccc(Oc4ccccc4)cc2)O3)cc1 | inactive
COc1ccc(CN(C)C[C@@H]2Oc3ccc(NC(=O)CCN4CCOCC4)cc3CC(=O)N([C@@H](C)CO)C[C@@H]2C)cc1 | inactive
CC(C)(N)c1cn(C2CCN(C(=O)C3CCC(C(C)(C)C)CC3)CC2)nn1 (centres undefined) | inactive
C[C@H]1CN([C@@H](C)CO)C(=O)c2cc(NC(=O)Nc3cccc4ccccc34)ccc2O[C@H]1CN(C)Cc1ccc(C(F)(F)F)cc1 | active
C[C@@H]1CN([C@@H](C)CO)C(=O)Cc2cc(NC(=O)Nc3ccc(C(F)(F)F)cc3)ccc2O[C@@H]1CN(C)Cc1ccc(-c2ccccc2)cc1 | active
COc1ccc2c3c([nH]c2c1)[C@@H](CO)N(C[C@]13CCN(CC1)Cc1nccs1)C(=O)C1CCOCC1 | inactive
Cc1noc(C)c1S(=O)(=O)N(C)C[C@@H]1Oc2ccc(NC(=O)CCC(F)(F)F)cc2CC(=O)N([C@@H](C)CO)C[C@H]1C | inactive
COc1ccc(NC(=O)Nc2cccc3c2O[C@H](CN(C)Cc2ccc(-c4ccccc4)cc2)[C@@H](C)CN([C@@H](C)CO)C3=O)cc1 | active
C[C@@H]1CN([C@H](C)CO)C(=O)Cc2cc(NS(=O)(=O)c3ccccc3)ccc2O[C@H]1CN(C)Cc1ccc(Oc2ccccc2)cc1 | inactive
